Source: PubChem
Tau fluor counter = Counterscreen qHTS for Inhibitors of Tau Fibril Formation, Fluorescence Polarization. Potency, µM (doses to about 57.7 µM), for inactives: top-dose activity change, negative = decrease. 0.93% of 280,000 active. tau K18 P301L Alexa594 fluorescence, heparin fibrillization. AID 1463, 2008; further: potency means the concentration at half of the fitted maximal effect; nearly all actives have a fitted effect of over 55% in size
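Human K18 P301L tau (15 uM unlabeled plus 0.24 uM Alexa 594-labeled, final) in 100 mM sodium acetate pH 7 was mixed with compound and 20 uM heparin and incubated 6 hr at 37 C.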
Sfp inh = qHTS Assay for Inhibitors of Bacillus subtilis Sfp phosphopantetheinyl transferase (PPTase). Biochemical Sfp PPTase activity, qHTS. Potency, µM, for the others: largest response in the series, negative = inhibition, actives largely listed as inhibitors. 3.5% of 310,000 active;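 further: the enzyme is Sfp with the accession as filed and its product quenches rhodamine fluorescence; potency means the concentration at half of the fitted maximal effect; 0% = enzyme reaction without inhibitor and -100% = no enzyme wells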
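With Hepes-Na pH 7.6 buffer containing 10 mM MgCl2, Sfp (15 nM) modified BHQ-2-YbbR (12.5 uM) using rhodamine-CoA (5 uM). Two reads 30 minutes apart at 525/598 nm yielded each well's rate.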
Tau fibril FP = qHTS for Inhibitors of Tau Fibril Formation, Fluorescence Polarization; K18 P301L tau heparin fibrillization, Alexa594 FP, 6 h; Microtubule-associated protein tau (Homo sapiens), P10636; 0.39% of 280,000 active; Potency, µM (series often up to 57.7 µM), for inactives: top-dose activity, negative = inhibition, hits mostly inhibitors; further: potency means the concentration at half of the fitted maximal effect; nearly all actives have a fitted effect of over 55% in size
Target sequence (P10636 561-689 P618L limits assumed): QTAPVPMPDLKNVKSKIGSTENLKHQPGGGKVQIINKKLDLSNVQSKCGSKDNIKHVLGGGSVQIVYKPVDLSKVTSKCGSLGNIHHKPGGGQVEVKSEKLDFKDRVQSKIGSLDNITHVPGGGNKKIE
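Quantitative HTS format: compounds meet 15 uM recombinant K18 P301L tau and Alexa 594-tau tracer in 100 mM sodium acetate pH 7; 20 uM heparin triggers fibrillization at 37 C over 6 hr; FP gives the signal.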
G9a inh = qHTS Assay for Inhibitors of Histone Lysine Methyltransferase G9a. Histone-lysine N-methyltransferase EHMT2 (Homo sapiens), Q96KQ7. G9a H3K9 monomethylation, AlphaScreen, 2 h. Potency, µM (highest dose often 102 µM), for inactives: at the top dose activity, negative = inhibition, actives largely listed as inhibitors. 8.8% of 350,000 active. AID 504332, 2011; further: potency means the concentration at half of the fitted maximal effect; nearly all actives have a fitted effect of over 75% in size
Target sequence (Q96KQ7 913-1193 limits assumed): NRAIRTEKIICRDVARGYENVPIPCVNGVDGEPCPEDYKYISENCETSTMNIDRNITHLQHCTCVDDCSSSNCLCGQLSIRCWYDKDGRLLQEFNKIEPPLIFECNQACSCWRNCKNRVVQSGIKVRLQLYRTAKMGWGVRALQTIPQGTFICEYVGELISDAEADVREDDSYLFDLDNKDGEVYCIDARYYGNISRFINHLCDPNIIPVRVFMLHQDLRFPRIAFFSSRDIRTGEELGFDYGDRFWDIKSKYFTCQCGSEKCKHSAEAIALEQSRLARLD
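Step 1: enzyme (final 20 nM) with compound, 15 min RT. Step 2: substrate peptide 500 nM and SAM 20 uM, 2 h RT. Step 3: anti-H3K9me1 antibody and AlphaScreen beads, 10 min, then plate read.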
Tau ThT inhib = qHTS for Inhibitors of Tau Fibril Formation, Thioflavin T Binding; 2.1% of 270,000 active; AID 1460, 2008; recombinant tau K18 P301L (four-repeat tau fragment), heparin-induced fibrillization, ThT fluorescence; Potency, µM (top dose mostly 57.4 µM), without a hit: at the highest dose activity, negative = inhibition, usual class: inhibitors; Microtubule-associated protein tau (Homo sapiens), P10636; further: potency means the concentration at half of the fitted maximal effect; nearly all actives have a fitted effect of over 55% in size
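Heparin-induced (20 uM) aggregation of recombinant human K18 P301L tau, 15 uM unlabeled with 0.24 uM labeled, pH 7 acetate buffer, 6 hr at 37 C with compound. Fibrils quantified by 30 uM ThT fluorescence after 1 hr ambient incubation.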
FBPA coupling cs = qHTS Assay for Inhibitors of Fructose-1,6-bisphosphate Aldolase from Giardia Lamblia: Coupling assay counterscreen; activity change, negative = inhibition, % at 58.2 µM, hits read low; 0.67% of 290,000 active; coupling enzyme system counterscreen, AmpLite Red fluorescence; in the data active means activity change below about -30%
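Counterscreen lacking aldolase: glyceraldehyde-3-phosphate coupling-enzyme reagent preincubated 10 min at RT with compound (at 57.5 uM final), then substrate/coupling system with AmpLite Red added; fluorescence read at 525/598 nm after 20 min RT.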
Active calls of the source: *; ? = inconclusive; nt = no result shown; [ ] = remark or other dose. Compounds with a hit are over-represented: about 11% of the library has one in this group of screens. Unless noted, the call rests on the fitted dose curve; in most records, active means well fitted curve in the direction sought with a large enough effect; inconclusive means small, poorly fitted or top-dose-only effect, or another doubt; inactive means no such curve, though single readings can be large; an effect the other way counts as inactive or inconclusive. Unless noted, on the % scale 0 is the no-effect control and ±100 the full control effect.

SMILES	Tau fluor counter	Sfp inh	Tau fibril FP	G9a inh	Tau ThT inhib	FBPA coupling cs
CN(C(=O)CSc1ncnc2sccc12)c1c(N)n(Cc2ccccc2)c(=O)[nH]c1=O	-14%	16%	-3%	2%	-10%	0
CC(=O)NC(NC(=S)Nc1ccc(C)cc1C)C(Cl)(Cl)Cl (centres undefined)	-11%	15%	1%	45µM*	nt	3
CCc1cc2c(cc3c(=O)n(CC(=O)NC4CCCCC4)ncn32)s1	-1%	nt	-2%	7%[59 µM]	-7%	nt
CC1(C)CC(NS(=O)(=O)c2ccc3ccccc3c2)CC(C)(C)N1	nt	16%	nt	-18%	nt	-1
CSc1nsc(N/N=C/c2ccccc2)c1C#N	?	9%	4%	-45%	?	0
O=C(CN1CCN(c2ccccc2Cl)CC1)NC1CCCc2ccccc21 (centres undefined)	-8%	?	3%	8.9µM*	?	0
CCN(c1ccc(C)cc1)S(=O)(=O)c1nnc(NC(=O)C2CCCCC2)s1	-28%	nt	-16%	34%[59 µM]	?	nt
Cc1sc(NC(=O)c2ccco2)c(C(=O)c2ccc(Cl)cc2)c1C	-23%	40µM*	-12%	22µM*	?	7
CC1CCCC/C1=N\Nc1ccc(S(N)(=O)=O)cc1[N+](=O)[O-] (centres undefined)	-9%	11%	11%	-5%[59 µM]	16µM*	-1
CCn1c(C2CCN(S(=O)(=O)c3ccc(OC)cc3)CC2)n[nH]c1=S	0%	18%	0%	14µM*	0%	0
O=[N+]([O-])c1cccnc1N1CCOCC1	5%	1%	10%	nt	-2%	-2
CCOc1ccc(NC(=O)CN2C(=O)COc3ccccc32)cc1	nt	16%	nt	27%[59 µM]	nt	2
COc1ccc(S(=O)(=O)N/N=C(/C)c2ccncc2)c(OC)c1	nt	5%	nt	25µM*	nt	nt
CCc1ccccc1NC(=O)CNC(=O)c1ccc(-n2cncn2)c([N+](=O)[O-])c1	nt	nt	nt	1%	nt	nt
CN1C(=O)C(=O)/C(=C(/O)c2ccccc2)C1c1ccccc1 (centres undefined)	nt	11%	nt	?	nt	-6
CC(C)(C)n1cn[nH]c1=S	-6%	-19%	3%	25µM*	nt	3
CCn1c(Cc2ccccc2)nnc1SCC(=O)Nc1ccc(N)cc1	-19%	17%	2%	50µM*	?	0
COc1cccc(CN2CCNC(=O)C2CC(=O)NC2CCCC2)c1OC (centres undefined)	nt	9%	nt	40µM*	nt	3
COc1ccc(N2CCN(c3csc4ccc(Cl)cc4c3=O)CC2)cc1	-22%	nt	4%	-51%[59 µM]	6.3µM*	nt
COc1ccc(-c2noc(-c3ccc4c(c3)OCO4)n2)cc1	-14%	15%	-13%	23%[59 µM]	?	1
CCOC(=O)c1c(NC(=O)Cc2cccs2)sc(C)c1C	-22%	20µM*	-1%	-15%[12.7 µM]	?	4
O=[N+]([O-])c1ccc(N/N=C/c2cccc(O)c2O)cc1	nt	-6%	nt	-10%[0.501 µM]	nt	-15
CN(C)C(=O)CSc1nc(-c2ccccc2)c(-c2ccccc2)o1	-10%	-5%	-5%	13µM*	-10%	3
O=C1CS/C(=N/N=C2CCCC2)N1	-5%	-4%	-1%	?	-6%	3
Cn1c(=O)c(=O)n(C)c2cc(S(=O)(=O)CCC(=O)Nc3ccc(C(F)(F)F)cc3)ccc21	nt	4%	nt	-9%[0.0925 µM]	nt	nt
SMILES	Tau fluor counter	Sfp inh	Tau fibril FP	G9a inh	Tau ThT inhib	FBPA coupling cs
CCCOC(=O)c1ccc(Oc2c(-c3ccc(OCC)cc3O)n[nH]c2C)cc1	7.9µM*[quencher]	37%	?	?	-13%	-9
COc1cccc(Cc2nc3ccccc3nc2SCC(=O)N2CCc3ccccc32)c1	-7%	nt	0%	22%[59 µM]	5%	nt
O=C(CSc1nc2ncc(Cl)cc2[nH]1)NCC(=O)Nc1ccc(F)c(F)c1F	3%	18%	-2%	-6%	-5%	-24
Cc1ccc(NC(=O)C2C3C=CC(O3)C2C(=O)O)cc1C (centres undefined)	nt	16%	nt	3%[0.501 µM]	nt	5
COc1ccc2[nH]c(-c3ccc(C)cc3)cc(=O)c2c1	-4%	12%	6%	79µM*	-13%	-4
CCc1ccc2c(O)c3c(cc2c1C(=O)OC)C(=O)c1c(O)ccc(O)c1C3=O	?	-27%	?	?	3.2µM*	-17
O=C(NCc1ccccc1Cl)c1cnc2n(c1=O)CCS2	-7%	?	3%	56µM*	-11%	2
CCCCNc1ccc2c3c(cccc13)C(=O)N(CCCC)C2=O	?	28µM*	?	323%	?	-6
C/C(CC(=O)Nc1ccc2c(c1)OCCO2)=N\NC(=O)COc1ccc(Cl)c(C)c1	nt	3%	nt	1%	nt	2
CNC(=O)COC(=O)c1cc(-c2ccco2)nc2ccccc12	-25%	28µM*	-3%	10µM*	?	-4
Cc1ccc2nc(SCC(=O)c3c(N)n(C)c(=O)n(C)c3=O)[nH]c2c1	7%	-15%	-2%	0.89µM*	-1%	-1
CNc1ccc(/C=C2\COc3ccccc3C2=O)cc1[N+](=O)[O-]	-12%	-7%	-2%	-35%[59 µM]	1.6µM*	5
COc1ccc(/C=N/Nc2nc(C)cc(=O)[nH]2)cc1OC	nt	5%	nt	?	nt	-3
O=C(/C=C/c1ccco1)Nc1sc2c(c1C(=O)O)CCC2	-25%	50µM*	-4%	?	?	-14
CNC(=O)c1ccc(NC(=O)CC2SC(N3CCCC3)=NC2=O)cc1 (centres undefined)	nt	nt	nt	2µM*	nt	nt
